Holding throughout (assay): DAPPL (digital affinity profiling via proximity ligation, sequencing); 10 mM Tris-HCl pH 7.5, 50 mM NaCl, 1 mM DTT, 4% glycerol, room temperature, 30 min; GST-TFs on glutathione beads, 16-mer random dsDNA library, 0.1% formaldehyde crosslink after washing; high values mean tight binding
Assay [1] addresses T1, FEV (Homo sapiens, UniProt Q99581 1-238).
T1 sequence: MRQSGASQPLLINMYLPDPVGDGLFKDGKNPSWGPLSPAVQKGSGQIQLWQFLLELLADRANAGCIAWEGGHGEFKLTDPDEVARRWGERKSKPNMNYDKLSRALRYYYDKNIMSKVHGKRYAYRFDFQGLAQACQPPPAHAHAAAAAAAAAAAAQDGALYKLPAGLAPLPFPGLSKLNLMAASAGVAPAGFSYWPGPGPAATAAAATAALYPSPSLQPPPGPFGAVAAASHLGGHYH
The settings on record: protein: recombinant; tags: N-terminal GST; dsDNA, one strand shown. In outline:
(§1)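 Each value of binding signal is a hexamer's read frequency for a factor divided by the same hexamer's frequency in the tag-only sample. Barcoded, bead-captured GST fusions of human transcription factors made in yeast were pooled with that sample and incubated with 200 nmole of a random double-stranded 16-mer DNA library in Tris/NaCl/DTT/glycerol buffer at room temperature for 30 min. Washing, 0.1% formaldehyde crosslinking, proximity ligation, PCR and Illumina NextSeq500 sequencing followed.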

For assay [2], the target named is ETV5 (Homo sapiens, UniProt P41161 1-510). The following applies: protein: recombinant; tags: N-terminal GST; dsDNA, one strand shown. In outline: as §1
Sequence of ETV5 (P41161 whole entry): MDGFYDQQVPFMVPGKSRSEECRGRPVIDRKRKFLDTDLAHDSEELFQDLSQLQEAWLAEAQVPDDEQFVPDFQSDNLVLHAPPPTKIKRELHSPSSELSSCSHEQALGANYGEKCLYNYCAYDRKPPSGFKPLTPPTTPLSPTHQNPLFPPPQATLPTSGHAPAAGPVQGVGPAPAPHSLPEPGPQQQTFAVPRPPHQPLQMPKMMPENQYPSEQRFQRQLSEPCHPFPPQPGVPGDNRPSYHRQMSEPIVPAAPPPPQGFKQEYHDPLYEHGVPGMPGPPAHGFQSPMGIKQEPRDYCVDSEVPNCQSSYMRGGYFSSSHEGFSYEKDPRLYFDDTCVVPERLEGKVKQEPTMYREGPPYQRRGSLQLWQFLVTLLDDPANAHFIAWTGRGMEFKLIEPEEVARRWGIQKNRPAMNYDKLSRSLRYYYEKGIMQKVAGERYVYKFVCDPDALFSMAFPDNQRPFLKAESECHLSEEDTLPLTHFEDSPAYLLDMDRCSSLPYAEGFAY
Assay [3] has as its target HSF1 (Homo sapiens, UniProt Q00613 1-529). The settings on record: protein: recombinant; tags: N-terminal GST; chain copies: 3; dsDNA, one strand shown. In short, it runs like this: as §1
Assay [4] has as its target T2, SPIC (Homo sapiens, UniProt Q8N5J4 1-248).
T2 sequence: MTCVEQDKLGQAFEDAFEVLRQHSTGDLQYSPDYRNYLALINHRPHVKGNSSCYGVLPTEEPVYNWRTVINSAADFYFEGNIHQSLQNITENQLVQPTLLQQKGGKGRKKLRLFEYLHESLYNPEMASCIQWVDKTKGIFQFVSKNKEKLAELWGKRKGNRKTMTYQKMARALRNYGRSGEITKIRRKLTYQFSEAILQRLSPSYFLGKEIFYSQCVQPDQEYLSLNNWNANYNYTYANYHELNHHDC
The following applies: protein: recombinant; tags: N-terminal GST; dsDNA, one strand shown. In outline: as §1

Assay [5] deals with ELF4 (Homo sapiens, UniProt Q99607 1-663). The settings on record: protein: recombinant; tags: N-terminal GST; dsDNA, one strand shown. In outline: as §1
Sequence of ELF4 (Q99607 whole entry): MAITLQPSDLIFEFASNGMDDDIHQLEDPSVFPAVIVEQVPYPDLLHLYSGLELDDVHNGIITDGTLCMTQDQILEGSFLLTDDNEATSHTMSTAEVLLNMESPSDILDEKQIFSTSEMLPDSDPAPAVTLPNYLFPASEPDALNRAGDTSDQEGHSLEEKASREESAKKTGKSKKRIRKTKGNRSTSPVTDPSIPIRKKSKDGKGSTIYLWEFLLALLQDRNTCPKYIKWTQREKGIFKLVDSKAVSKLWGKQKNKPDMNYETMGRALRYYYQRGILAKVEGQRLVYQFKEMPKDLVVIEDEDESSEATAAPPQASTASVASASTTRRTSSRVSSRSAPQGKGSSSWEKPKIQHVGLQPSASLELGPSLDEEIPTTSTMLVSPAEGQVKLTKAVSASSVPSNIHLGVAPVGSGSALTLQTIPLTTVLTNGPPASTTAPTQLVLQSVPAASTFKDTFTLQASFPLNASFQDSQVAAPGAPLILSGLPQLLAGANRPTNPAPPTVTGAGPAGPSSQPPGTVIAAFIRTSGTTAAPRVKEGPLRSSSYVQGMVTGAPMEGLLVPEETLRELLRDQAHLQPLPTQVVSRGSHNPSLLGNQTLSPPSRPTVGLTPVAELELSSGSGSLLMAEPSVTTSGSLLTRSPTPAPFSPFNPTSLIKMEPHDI
The target in assay [6] is T3, ELK4 (Homo sapiens, UniProt P28324-2 1-405).
T3 sequence: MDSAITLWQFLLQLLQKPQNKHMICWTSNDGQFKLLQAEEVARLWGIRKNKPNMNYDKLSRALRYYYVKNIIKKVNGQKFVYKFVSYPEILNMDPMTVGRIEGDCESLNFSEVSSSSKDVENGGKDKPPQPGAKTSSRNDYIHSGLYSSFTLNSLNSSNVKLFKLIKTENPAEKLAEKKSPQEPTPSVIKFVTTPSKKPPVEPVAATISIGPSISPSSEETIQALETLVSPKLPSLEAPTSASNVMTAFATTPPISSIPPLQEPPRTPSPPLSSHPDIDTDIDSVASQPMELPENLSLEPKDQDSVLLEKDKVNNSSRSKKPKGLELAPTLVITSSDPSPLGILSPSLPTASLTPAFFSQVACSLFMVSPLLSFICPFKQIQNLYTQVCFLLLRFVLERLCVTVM
The settings on record: protein: recombinant; tags: N-terminal GST; dsDNA, one strand shown. In outline: as §1

Assay [7] addresses T4, ETV2 (Homo sapiens, UniProt O00321 1-342).
T4 sequence: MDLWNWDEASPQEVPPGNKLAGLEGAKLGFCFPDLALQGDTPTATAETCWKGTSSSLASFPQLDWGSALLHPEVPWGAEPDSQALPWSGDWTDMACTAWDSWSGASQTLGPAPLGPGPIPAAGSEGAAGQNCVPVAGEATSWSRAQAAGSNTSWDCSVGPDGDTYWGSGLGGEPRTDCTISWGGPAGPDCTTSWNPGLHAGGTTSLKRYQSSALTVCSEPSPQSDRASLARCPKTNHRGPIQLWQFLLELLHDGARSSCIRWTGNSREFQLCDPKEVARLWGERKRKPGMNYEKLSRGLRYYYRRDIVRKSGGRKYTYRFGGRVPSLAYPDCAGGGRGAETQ
The settings on record: protein: recombinant; tags: N-terminal GST; dsDNA, one strand shown. In short, it runs like this: as §1

The target in assay [8] is T5, ELF3 (Homo sapiens, UniProt P78545 1-371).
T5 sequence: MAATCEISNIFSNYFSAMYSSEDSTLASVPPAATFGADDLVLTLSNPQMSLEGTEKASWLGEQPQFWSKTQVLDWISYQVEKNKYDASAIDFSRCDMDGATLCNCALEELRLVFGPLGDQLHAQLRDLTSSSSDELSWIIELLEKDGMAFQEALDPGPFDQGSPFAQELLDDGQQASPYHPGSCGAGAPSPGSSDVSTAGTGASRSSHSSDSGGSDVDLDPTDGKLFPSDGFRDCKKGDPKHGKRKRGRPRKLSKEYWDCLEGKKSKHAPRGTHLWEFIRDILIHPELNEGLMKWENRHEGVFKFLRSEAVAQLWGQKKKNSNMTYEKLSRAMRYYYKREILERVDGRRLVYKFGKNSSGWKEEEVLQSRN
The settings on record: protein: recombinant; tags: N-terminal GST; dsDNA, one strand shown. In outline:
as §1

The target in assay [9] is CRX (Homo sapiens, UniProt O43186 1-299). The settings on record: protein: recombinant; tags: N-terminal GST; dsDNA, one strand shown. In short, it runs like this: as §1
Sequence of CRX (O43186 whole entry): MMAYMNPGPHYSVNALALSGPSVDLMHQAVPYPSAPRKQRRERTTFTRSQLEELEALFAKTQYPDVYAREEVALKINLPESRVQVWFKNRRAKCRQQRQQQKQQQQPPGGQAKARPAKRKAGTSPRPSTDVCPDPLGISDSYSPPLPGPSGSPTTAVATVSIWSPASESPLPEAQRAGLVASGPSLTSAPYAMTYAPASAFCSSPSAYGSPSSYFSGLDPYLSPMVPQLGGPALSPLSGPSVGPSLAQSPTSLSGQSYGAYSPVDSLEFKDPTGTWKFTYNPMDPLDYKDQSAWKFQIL
The target of assay [10] is ETV1 (Homo sapiens, UniProt P50549 1-477). The settings on record: protein: recombinant; tags: N-terminal GST; dsDNA, one strand shown. In outline:
as §1

Assay [11] addresses T6, ERF (Homo sapiens, UniProt P50548 1-548).
T6 sequence: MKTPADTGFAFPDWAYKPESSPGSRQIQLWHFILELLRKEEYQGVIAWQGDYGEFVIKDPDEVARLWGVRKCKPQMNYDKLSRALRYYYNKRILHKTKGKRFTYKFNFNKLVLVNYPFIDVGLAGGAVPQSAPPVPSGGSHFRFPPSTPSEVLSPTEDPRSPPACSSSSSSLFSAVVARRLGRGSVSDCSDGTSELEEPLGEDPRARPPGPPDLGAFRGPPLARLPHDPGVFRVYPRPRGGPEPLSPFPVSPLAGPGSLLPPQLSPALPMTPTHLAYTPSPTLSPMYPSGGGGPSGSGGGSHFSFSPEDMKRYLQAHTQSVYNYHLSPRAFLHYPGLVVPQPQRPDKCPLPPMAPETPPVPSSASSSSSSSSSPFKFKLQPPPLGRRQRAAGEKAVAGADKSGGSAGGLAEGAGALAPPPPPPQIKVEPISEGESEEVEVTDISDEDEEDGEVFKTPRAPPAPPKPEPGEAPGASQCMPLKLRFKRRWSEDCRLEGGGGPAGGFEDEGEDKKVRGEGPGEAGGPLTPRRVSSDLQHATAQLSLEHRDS
The following applies: protein: recombinant; tags: N-terminal GST; dsDNA, one strand shown. In outline: as §1

For assay [12], the target named is T7, ETV3L (Homo sapiens, UniProt Q6ZN32 1-361).
T7 sequence: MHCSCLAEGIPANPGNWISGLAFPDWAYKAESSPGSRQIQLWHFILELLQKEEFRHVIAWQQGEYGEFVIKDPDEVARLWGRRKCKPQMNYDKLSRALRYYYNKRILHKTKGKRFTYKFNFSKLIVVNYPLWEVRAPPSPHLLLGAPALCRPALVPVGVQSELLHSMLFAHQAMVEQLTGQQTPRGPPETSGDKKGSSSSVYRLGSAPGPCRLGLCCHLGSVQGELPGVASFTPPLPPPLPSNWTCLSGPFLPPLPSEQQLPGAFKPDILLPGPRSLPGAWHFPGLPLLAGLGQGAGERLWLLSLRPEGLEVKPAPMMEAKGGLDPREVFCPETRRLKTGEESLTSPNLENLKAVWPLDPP
The following applies: protein: recombinant; tags: N-terminal GST; dsDNA, one strand shown. In short, it runs like this:
as §1

Assay [13] addresses T8, ETS2 (Homo sapiens, UniProt P15036 1-469).
T8 sequence: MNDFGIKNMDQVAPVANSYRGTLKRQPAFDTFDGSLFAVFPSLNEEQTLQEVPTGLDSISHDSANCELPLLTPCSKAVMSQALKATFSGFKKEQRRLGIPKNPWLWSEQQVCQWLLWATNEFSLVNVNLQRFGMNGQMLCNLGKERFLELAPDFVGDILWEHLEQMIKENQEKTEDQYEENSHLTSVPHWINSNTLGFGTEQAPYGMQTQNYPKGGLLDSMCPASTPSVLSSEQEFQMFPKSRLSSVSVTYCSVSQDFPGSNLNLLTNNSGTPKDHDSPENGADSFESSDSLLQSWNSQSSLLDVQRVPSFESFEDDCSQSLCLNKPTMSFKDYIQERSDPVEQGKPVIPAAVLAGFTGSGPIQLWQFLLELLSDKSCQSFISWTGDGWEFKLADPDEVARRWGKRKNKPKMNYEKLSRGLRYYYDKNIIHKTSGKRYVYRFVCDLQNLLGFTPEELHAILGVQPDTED
The settings on record: protein: recombinant; tags: N-terminal GST; dsDNA, one strand shown. In short, it runs like this:
as §1

In assay [14] the target is T9, SPDEF (Homo sapiens, UniProt O95238 1-335).
T9 sequence: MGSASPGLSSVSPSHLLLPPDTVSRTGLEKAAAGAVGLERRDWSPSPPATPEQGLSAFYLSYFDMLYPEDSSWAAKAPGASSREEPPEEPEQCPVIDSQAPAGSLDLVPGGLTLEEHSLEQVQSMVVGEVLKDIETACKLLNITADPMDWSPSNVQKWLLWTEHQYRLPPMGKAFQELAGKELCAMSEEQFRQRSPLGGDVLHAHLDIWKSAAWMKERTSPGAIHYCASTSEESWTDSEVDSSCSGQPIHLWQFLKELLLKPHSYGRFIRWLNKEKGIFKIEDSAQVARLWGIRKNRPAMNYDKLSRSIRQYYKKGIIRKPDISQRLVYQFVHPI
The settings on record: protein: recombinant; tags: N-terminal GST; dsDNA, one strand shown. In short, it runs like this:
as §1

The target in assay [15] is T10, ETV7 (Homo sapiens, UniProt Q9Y603 1-341).
T10 sequence: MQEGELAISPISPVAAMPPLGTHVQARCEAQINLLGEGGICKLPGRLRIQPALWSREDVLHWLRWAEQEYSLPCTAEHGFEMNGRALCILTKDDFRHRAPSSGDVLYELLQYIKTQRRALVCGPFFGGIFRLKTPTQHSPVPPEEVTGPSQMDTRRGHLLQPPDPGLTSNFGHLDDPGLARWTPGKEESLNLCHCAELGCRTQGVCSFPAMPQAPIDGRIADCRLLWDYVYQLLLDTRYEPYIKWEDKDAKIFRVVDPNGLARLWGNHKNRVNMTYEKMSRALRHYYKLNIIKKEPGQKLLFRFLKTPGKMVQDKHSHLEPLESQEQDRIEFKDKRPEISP
The settings on record: protein: recombinant; tags: N-terminal GST; dsDNA, one strand shown. In outline: as §1

Assay [16] deals with T11, ELF5 (Homo sapiens, UniProt Q9UKW6-2 1-255).
T11 sequence: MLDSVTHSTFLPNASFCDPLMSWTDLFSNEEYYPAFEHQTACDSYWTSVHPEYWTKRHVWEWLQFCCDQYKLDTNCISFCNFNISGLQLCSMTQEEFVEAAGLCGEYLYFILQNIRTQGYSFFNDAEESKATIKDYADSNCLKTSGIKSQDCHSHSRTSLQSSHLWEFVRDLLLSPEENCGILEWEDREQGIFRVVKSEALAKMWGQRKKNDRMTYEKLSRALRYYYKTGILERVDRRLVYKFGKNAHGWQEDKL
The following applies: protein: recombinant; tags: N-terminal GST; dsDNA, one strand shown. In outline: as §1

Assay [17] has as its target T12, ETV3 (Homo sapiens, UniProt P41162-2 1-143).
T12 sequence: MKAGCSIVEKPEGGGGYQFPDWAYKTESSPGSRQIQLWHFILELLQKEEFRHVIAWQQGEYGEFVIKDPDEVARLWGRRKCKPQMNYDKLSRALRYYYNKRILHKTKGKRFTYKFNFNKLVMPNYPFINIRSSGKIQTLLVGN
The following applies: protein: recombinant; tags: N-terminal GST; dsDNA, one strand shown. In short, it runs like this: as §1

In assay [18] the target is ETV6 (Homo sapiens, UniProt P41212 1-452). The following applies: protein: recombinant; tags: N-terminal GST; dsDNA, one strand shown. In outline: as §1
Sequence of ETV6 (P41212 whole entry): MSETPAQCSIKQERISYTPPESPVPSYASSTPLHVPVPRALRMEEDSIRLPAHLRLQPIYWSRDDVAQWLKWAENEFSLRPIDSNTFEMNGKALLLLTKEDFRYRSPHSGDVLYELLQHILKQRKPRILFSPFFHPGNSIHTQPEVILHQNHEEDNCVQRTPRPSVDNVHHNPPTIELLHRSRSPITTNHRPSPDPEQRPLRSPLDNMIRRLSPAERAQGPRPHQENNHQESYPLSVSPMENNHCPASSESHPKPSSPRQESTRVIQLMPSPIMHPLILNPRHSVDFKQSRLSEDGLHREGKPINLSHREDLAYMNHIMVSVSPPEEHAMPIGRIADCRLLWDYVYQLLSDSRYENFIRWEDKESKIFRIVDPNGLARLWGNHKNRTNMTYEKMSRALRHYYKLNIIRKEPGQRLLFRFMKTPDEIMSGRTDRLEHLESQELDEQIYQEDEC

Sequence of ETV1 (P50549 whole entry): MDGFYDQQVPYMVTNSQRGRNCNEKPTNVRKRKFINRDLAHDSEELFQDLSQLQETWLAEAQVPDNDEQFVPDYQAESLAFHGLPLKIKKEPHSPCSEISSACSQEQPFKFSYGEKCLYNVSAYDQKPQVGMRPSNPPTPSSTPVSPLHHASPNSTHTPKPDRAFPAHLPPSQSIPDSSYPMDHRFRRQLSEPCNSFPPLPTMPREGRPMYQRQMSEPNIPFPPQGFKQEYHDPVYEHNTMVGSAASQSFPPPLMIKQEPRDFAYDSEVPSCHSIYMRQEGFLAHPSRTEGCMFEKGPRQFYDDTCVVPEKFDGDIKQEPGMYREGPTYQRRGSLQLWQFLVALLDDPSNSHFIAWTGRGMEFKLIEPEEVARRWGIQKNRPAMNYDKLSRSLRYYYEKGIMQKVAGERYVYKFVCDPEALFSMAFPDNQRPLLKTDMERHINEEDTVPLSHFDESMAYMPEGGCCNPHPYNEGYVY
Sequence of HSF1 (Q00613 whole entry): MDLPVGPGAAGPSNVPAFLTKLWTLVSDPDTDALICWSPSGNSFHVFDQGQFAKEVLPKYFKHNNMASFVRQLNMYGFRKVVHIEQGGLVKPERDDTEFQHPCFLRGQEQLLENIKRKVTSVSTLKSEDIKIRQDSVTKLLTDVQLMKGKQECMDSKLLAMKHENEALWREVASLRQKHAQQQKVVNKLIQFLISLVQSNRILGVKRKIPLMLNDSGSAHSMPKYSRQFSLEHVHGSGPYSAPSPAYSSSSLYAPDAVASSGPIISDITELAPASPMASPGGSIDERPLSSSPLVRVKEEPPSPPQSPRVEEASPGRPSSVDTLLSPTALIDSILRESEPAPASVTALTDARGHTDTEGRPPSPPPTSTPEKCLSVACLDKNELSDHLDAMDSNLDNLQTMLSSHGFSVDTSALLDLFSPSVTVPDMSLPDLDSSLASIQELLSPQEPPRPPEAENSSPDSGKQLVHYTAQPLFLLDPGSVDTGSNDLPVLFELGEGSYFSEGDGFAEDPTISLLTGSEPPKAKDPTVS

Consider AAAAAT, for which the binding signal in assay [1] is 1.27 fold enrichment (6-mer frequency, TF over GST control); in assay [2], 1.3 fold enrichment (6-mer frequency, TF over GST control); in assay [3] it was 1.5 fold enrichment (6-mer frequency, TF over GST control); in assay [4], 1.25 fold enrichment (6-mer frequency, TF over GST control); in assay [5] it was 1.38 fold enrichment (6-mer frequency, TF over GST control); in [6], 1.31 fold enrichment (6-mer frequency, TF over GST control). For the same sequence, the binding signal in assay [7] is 1.49 fold enrichment (6-mer frequency, TF over GST control); in [8] it was 1.25 fold enrichment (6-mer frequency, TF over GST control); in [9], 1.4 fold enrichment (6-mer frequency, TF over GST control); in assay [10], 1.26 fold enrichment (6-mer frequency, TF over GST control); in assay [11], 1.35 fold enrichment (6-mer frequency, TF over GST control); in assay [12], 1.34 fold enrichment (6-mer frequency, TF over GST control). Besides, the binding signal in [13] was 1.3 fold enrichment (6-mer frequency, TF over GST control); in assay [14], 1.21 fold enrichment (6-mer frequency, TF over GST control); in assay [15], 1.34 fold enrichment (6-mer frequency, TF over GST control); in assay [16] it was 1.3 fold enrichment (6-mer frequency, TF over GST control); in [17], 1.29 fold enrichment (6-mer frequency, TF over GST control); in [18], 1.35 fold enrichment (6-mer frequency, TF over GST control).

The values are drawn from paper PMC7862700, “An all-to-all approach to the identification of sequence-specific readers for epigenetic DNA modifications on cytosine”.
